What was measured:
Test in all cases: PBM binding z-score (relative to random genomic background probes); higher = stronger binding; sequences stand for … in GC…GCGATTGACAGCGTAGAATGAAGG
[1] = tested on: FXR:RXRa (NR concentration 270 nM, RXRa partner concentration 90 nM)
Procedure, shortened: (§1)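 Ligand-free nuclear receptor dimers were applied to custom Agilent 4×180K protein-binding microarrays whose double-stranded probes carried direct-repeat seeds, single-nucleotide variants, half-site ablations and random human genomic background sequences in 34-nt variable regions. Incubation lasted 1 h. Binding z-scores were computed against the random background probes from regression-normalized fluorescence.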

[2] = tested on: LXRa:RXRa (NR concentration 270 nM, RXRa partner concentration 90 nM)
Procedure, shortened: as §1

[3] = tested on: LXRa homodimer (NR concentration 270 nM)
Procedure, shortened: as §1

[4] = tested on: LXRb:RXRa (NR concentration 270 nM, RXRa partner concentration 90 nM)
Procedure, shortened: as §1

[5] = tested on: LXRb homodimer (NR concentration 270 nM)
Procedure, shortened: as §1

[6] = tested on: PPARa:RXRa (NR concentration 270 nM, RXRa partner concentration 90 nM)
Procedure, shortened: as §1

[7] = tested on: PPARg:RXRa (NR concentration 180 nM, RXRa partner concentration 90 nM)
Procedure, shortened: as §1

[8] = tested on: PPARg:RXRa 270nM:90nM, anti-RXR (NR concentration 270 nM, RXRa partner concentration 90 nM)
Procedure, shortened: as §1

[9] = tested on: PPARg:RXRa 30nM:10nM, anti-RXR (NR concentration 30 nM, RXRa partner concentration 10 nM)
Procedure, shortened: as §1

[10] = tested on: PPARg:RXRa 90nM:30nM, anti-RXR (NR concentration 90 nM, RXRa partner concentration 30 nM)
Procedure, shortened: as §1

[11] = tested on: PPARg:RXRa DBDmut IVT, anti-RXR (DBD mutation: RXRa K156A/R161A, NR concentration 270 nM, RXRa partner concentration 90 nM)
Procedure, shortened: as §1

[12] = tested on: PPARg:RXRa IVT, anti-PPARg (NR concentration 270 nM, RXRa partner concentration 90 nM)
Procedure, shortened: as §1

[13] = tested on: PPARg DBDmut:RXRa IVT, anti-PPARg (DBD mutation: PPARg1 K132A/R137A, NR concentration 270 nM, RXRa partner concentration 90 nM)
Procedure, shortened: as §1

[14] = tested on: PPARg DBDmut IVT, anti-PPARg (DBD mutation: PPARg1 K132A/R137A, NR concentration 270 nM)
Procedure, shortened: as §1

[15] = tested on: PPARg homodimer (NR concentration 180 nM)
Procedure, shortened: as §1

[16] = tested on: PXR:RXRa (NR concentration 270 nM, RXRa partner concentration 90 nM)
Procedure, shortened: as §1

[17] = tested on: PXR homodimer (NR concentration 270 nM)
Procedure, shortened: as §1

[18] = tested on: RARa:RXR (NR concentration 270 nM, RXRa partner concentration 90 nM)
Procedure, shortened: as §1

[19] = tested on: RARa homodimer (NR concentration 270 nM)
Procedure, shortened: as §1

[20] = tested on: RARb:RXRa (NR concentration 270 nM, RXRa partner concentration 90 nM)
Procedure, shortened: as §1

Sequence | PBM binding z-score [1] | PBM binding z-score [2] | PBM binding z-score [3] | PBM binding z-score [4] | PBM binding z-score [5] | PBM binding z-score [6] | PBM binding z-score [7] | PBM binding z-score [8] | PBM binding z-score [9] | PBM binding z-score [10] | PBM binding z-score [11] | PBM binding z-score [12] | PBM binding z-score [13] | PBM binding z-score [14] | PBM binding z-score [15] | PBM binding z-score [16] | PBM binding z-score [17] | PBM binding z-score [18] | PBM binding z-score [19] | PBM binding z-score [20]
TCAGACAGGTGATGGTAACTCAGGTACGCAGTCG | 0.415 | 0.602 | 0.0587 | 0.648 | -0.117 | 1.16 | 0.601 | 1.7 | 3.35 | 2.55 | 2.18 | 0.496 | -0.328 | -0.349 | 0.0712 | 0.333 | 0.496 | 0.242 | 0.298 | 0.566
CGAACTAGGTCATTGACAGGACAGGGAATAGTAA | 4.56 | 2.81 | 0.225 | 1.82 | -0.158 | 4.65 | 7.57 | 6.18 | 4.13 | 5.76 | 8.02 | 8.21 | 2.18 | 1.03 | 1.49 | 1.43 | 0.107 | 2.22 | 0.195 | 3.69
TCGAGTAGGTTAGGGGCACTCAGAATGGCGTCGA | 0.134 | -0.0493 | -0.34 | 0.556 | -0.72 | 0.994 | 0.844 | 1.91 | 0.959 | 1.64 | 1.87 | 1.32 | -0.303 | -1.43 | 0.271 | 0.155 | -0.021 | 0.491 | -0.62 | 0.927
GCTTACCGGTCAAAGGTTATAGCATGAATAGAAT | 4.43 | 4.56 | 1.49 | 3.6 | 0.218 | 5.47 | 8.77 | 7.56 | 6.87 | 8.38 | 1.07 | 3.62 | 1.01 | 0.383 | 1.71 | 3.63 | 0.0899 | 5.64 | 0.15 | 3.59
ATCTCTAGGTAAAGTTCGGTGAAAGATCGATAGA | 0.889 | 1.94 | 0.491 | 0.602 | 0.935 | 1.22 | 1.55 | 2.48 | 1.27 | 2.34 | 2.6 | 2.15 | 1.46 | 1.56 | 0.996 | 0.633 | 0.941 | 0.644 | 1.22 | 0.896
GATACAGGGTCAGCTAGGGGCCAGAGTATGGAAA | 5.14 | 2.64 | -0.494 | 2.7 | -0.084 | 4.79 | 3.88 | 3.46 | 0.617 | 1.94 | 1.75 | 2.41 | -0.163 | -0.667 | 3.15 | 2.94 | -0.0214 | 4.97 | 0.262 | 4.22
CTCGAAAGGTCGCGCTCAGGTGAGTATACCAAAC | 5.56 | 4.34 | 0.0163 | 3.5 | 0.0326 | 5.16 | 3.37 | 4.57 | 1.32 | 2.97 | 1.22 | 2.52 | 1.3 | 0.149 | 2.13 | 3.65 | -0.145 | 4.74 | -0.225 | 4.46

Reference: the supplement of paper PMC6555819
